Results on 13 compounds are retold here after PubChem BioAssay (NCI).

Each structure is given as a SMILES string. About 83,000 compounds went through this panel and 20% of them were active in at least one assay; those are over-represented in the sample as a whole.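 Testing used 96-well plates and a 48-hour single-concentration exposure. Example: -40 means 40% of the starting cells died.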 A number with no mark means an inactive call. Activity calls are given as the source filed them. The calls were made as follows: active = growth percent below 10; inactive = the rest.

Test systems include HCT-15 colon; HT29 colon; SNB-75 CNS; SNB-19 CNS; U251 CNS; PC-3 prostate; SK-MEL-5 melanoma; UACC-62 melanoma; LOX IMVI melanoma; SK-MEL-28 melanoma.
Holding throughout (test): NCI-60 one-dose screen, 48 h (100 = growth as untreated, 0 = no growth, -100 = all killed)
Holding throughout (conditions): 10 µM unless noted

As for `O[C@H](CN1CC1)[C@@H](O)CN1CC1`, the growth with HCT-15 colon is 79.9%; in the experiment with HT29 colon, 72.5%; with SNB-75 CNS, 70.6%; in the experiment with SNB-19 CNS, 74.5%; with U251 CNS, 60.3%; with PC-3 prostate it was 75.8%. Besides, the growth with SK-MEL-5 melanoma was 75.3%; in the experiment with UACC-62 melanoma, 72.4%; with LOX IMVI melanoma it was 44.6%; in the experiment with SK-MEL-28 melanoma, 106%.
For `Oc1ccc2c3c1OC1[C@@H](O)CC[C@@]4(O)[C@@H](C2)N(CC2CCC2)CC[C@]314` (stereo not given in full), the growth in the experiment on HCT-15 colon is 99.2%; in the experiment on HT29 colon, 98%; in the experiment with SNB-75 CNS it was 97.9%; with SNB-19 CNS it was 109%; in the experiment on U251 CNS, 96.8%; in the experiment on PC-3 prostate, 94.1%. In addition, the growth was 92.5% in the experiment on SK-MEL-5 melanoma, 108% in the experiment with UACC-62 melanoma, 97.3% with LOX IMVI melanoma and 106% in the experiment with SK-MEL-28 melanoma.
With `COC(=O)[C@@H](C)C[C@H](Cc1ccccc1)NC(=O)c1csc([C@@H](C[C@H](C(C)C)N(C)C(=O)[C@@H](NC(=O)[C@H]2CCCCN2C)C2CC2)OC(C)=O)n1`, the growth in the experiment on HCT-15 colon was 12.3%; in the experiment on HT29 colon, -12.4% (active); with SNB-75 CNS it was 32.3%; in the experiment on SNB-19 CNS, 38%; in the experiment on U251 CNS, 13.6%; with PC-3 prostate, 27.2%. Moreover, the growth with SK-MEL-5 melanoma was -50.1% (active); with UACC-62 melanoma it was 60%; in the experiment with LOX IMVI melanoma it was 8.42% (active); in the experiment with SK-MEL-28 melanoma it was 60.3%.
`CC(=O)O[C@H](C[C@H](C(C)C)N(C)C(=O)[C@@H](NC(=O)[C@H]1CCCCN1C)C(C)C)c1nc(C(=O)N[C@@H](Cc2ccccc2)C[C@H](C)C(=O)O)c(CCOCc2ccccc2)s1`: the growth in the experiment with HCT-15 colon was 6.72% (active); in the experiment on HT29 colon, -4.51% (active); with SNB-75 CNS it was 0.84% (active); with SNB-19 CNS, 16%; in the experiment on U251 CNS, 11.5%; in the experiment with PC-3 prostate, 21.9%. The growth in the experiment on SK-MEL-5 melanoma was -40.5% (active); with UACC-62 melanoma it was 27.1%; in the experiment with LOX IMVI melanoma it was 11.8%; in the experiment with SK-MEL-28 melanoma, 42%.
Regarding `C[Se]C(=O)c1ccccc1OC(C)=O`, the growth was 81% in the experiment on HCT-15 colon; 11.1% in the experiment with HT29 colon; -42.4% (active) in the experiment on SNB-75 CNS; 46.6% in the experiment with SNB-19 CNS; 46% in the experiment with U251 CNS; 70% in the experiment with PC-3 prostate. The growth was 79.3% with SK-MEL-5 melanoma, 58.2% in the experiment on UACC-62 melanoma, 45.3% in the experiment on LOX IMVI melanoma and 46.1% with SK-MEL-28 melanoma.
For the compound `CC(C)(N)Cc1ccccc1`, the growth was 105% in the experiment with HCT-15 colon; 97.2% in the experiment with HT29 colon; 103% with SNB-75 CNS; 108% in the experiment with SNB-19 CNS; 105% with U251 CNS; 88.9% in the experiment on PC-3 prostate. Further, the growth in the experiment on SK-MEL-5 melanoma is 116%; in the experiment with UACC-62 melanoma it was 107%; in the experiment with LOX IMVI melanoma, 103%; in the experiment with SK-MEL-28 melanoma, 116%.
As for `COc1ccc(C(O)(C(=O)O)c2ccc(OC)cc2)cc1`, the growth is 95.7% with HCT-15 colon; 81.4% in the experiment with HT29 colon; 101% with SNB-75 CNS; 96.9% in the experiment on SNB-19 CNS; 93.9% in the experiment on U251 CNS; 77.8% with PC-3 prostate. Further, the growth in the experiment on SK-MEL-5 melanoma is 93.6%; in the experiment with UACC-62 melanoma, 85.7%; in the experiment on LOX IMVI melanoma, 93.6%; in the experiment on SK-MEL-28 melanoma, 103%.
`Cc1cnc(/C=C/C(=O)O)cc1-c1cc2c(cc1C)C(C)(C)CCC2(C)C`: the growth in the experiment on HCT-15 colon is 53.9%; with HT29 colon it was 68.3%; in the experiment on SNB-75 CNS, 62.5%; with SNB-19 CNS, 97.4%; in the experiment with U251 CNS, 70.9%; with PC-3 prostate, 74.8%. In addition, the growth with SK-MEL-5 melanoma is 62.8%; in the experiment on UACC-62 melanoma it was 65.8%; in the experiment with LOX IMVI melanoma, 47.9%; in the experiment with SK-MEL-28 melanoma it was 41.5%.
As for `C[C@]12CCc3sc(-c4cccc(F)c4)nc3C1=CC[C@@H]1[C@@H]2CC[C@]2(C)C(=O)CC[C@@H]12`, the growth is -38.2% (active) in the experiment on HCT-15 colon; 5.21% (active) in the experiment with HT29 colon; 44.6% in the experiment with SNB-75 CNS; 60% in the experiment on SNB-19 CNS; 18.8% in the experiment on U251 CNS; 35% in the experiment with PC-3 prostate. The growth in the experiment with SK-MEL-5 melanoma is 61.5%; with UACC-62 melanoma it was 34.9%; in the experiment on LOX IMVI melanoma, 1.34% (active); in the experiment on SK-MEL-28 melanoma it was 48%.
Consider `NC(=O)c1c(Br)n(C2OC(CO)C(O)C2O)c2ncnc(N)c12` (stereo not given), for which the growth is 3.75% (active) in the experiment with HCT-15 colon; 16.3% in the experiment on HT29 colon; 37.5% in the experiment with SNB-75 CNS; 53.9% in the experiment with SNB-19 CNS; 33.4% in the experiment with U251 CNS; -10.5% (active) in the experiment on PC-3 prostate. For the same compound, the growth is 50.7% in the experiment on SK-MEL-5 melanoma, 8.21% (active) in the experiment with UACC-62 melanoma, 1.47% (active) in the experiment on LOX IMVI melanoma and -4.78% (active) with SK-MEL-28 melanoma.
Consider `CC[C@H](C)[C@H](NC(=O)[C@H]1CCCCN1C)C(=O)N(C)[C@H](CCc1nc(C(=O)N[C@@H](Cc2ccccc2)C[C@H](C)C(=O)OC)cs1)C(C)C`, for which the growth in the experiment with HCT-15 colon is 12.3%; with HT29 colon, -3.3% (active); with SNB-75 CNS, 56.3%; in the experiment on SNB-19 CNS it was 35.2%; in the experiment on U251 CNS, 10.2%; in the experiment with PC-3 prostate, 24.3%. Further, the growth in the experiment with SK-MEL-5 melanoma was -22.1% (active); in the experiment with UACC-62 melanoma, 41.5%; with LOX IMVI melanoma it was 24%; in the experiment on SK-MEL-28 melanoma, 65.6%.
As for `O=C(c1cccc(O)c1O)c1cn(Cc2ccc(F)cc2)c2cccc(O)c12`, the growth in the experiment with HCT-15 colon is 27.8%; in the experiment with HT29 colon it was 94.5%; with SNB-75 CNS, 55.3%; with SNB-19 CNS, 37.3%; in the experiment on U251 CNS it was 31%; with PC-3 prostate, 39.2%. Also, the growth with SK-MEL-5 melanoma is 25.4%; with UACC-62 melanoma it was 9.18% (active); in the experiment on LOX IMVI melanoma it was 29.3%; with SK-MEL-28 melanoma, 39.2%.
`CC(C)=CCc1c(O)c(C(=O)CC(C)C)c(O)c2c(-c3ccccc3)cc(=O)oc12`: the growth in the experiment on HCT-15 colon was 30.3%; in the experiment with HT29 colon, 66.5%; with SNB-75 CNS, 81.3%; with SNB-19 CNS, 42.1%; in the experiment with U251 CNS it was 41.3%; in the experiment on PC-3 prostate it was 19.6%. Also, the growth with SK-MEL-5 melanoma was -41.3% (active); with UACC-62 melanoma, 12.2%; in the experiment on LOX IMVI melanoma, 68.2%; in the experiment on SK-MEL-28 melanoma, 39.2%.
